The supplement of paper PMC10338343
± gives the standard deviation.

Tests used:
[1] = test system: MILI (PIWIL2) piRISC loaded with L1MC piRNA (26 nt); assay: pre-steady-state target cleavage rate (min^-1); guide: L1MC piRNA 5'p-UAACUAAAUACUAUGCAAGCUGUAGG; higher = faster piRNA-guided slicing of the target; conditions: auxiliary factor: 500 nM mouse GTSF1;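 note: 1 nM active piRISC with 0.1 nM target library at 33 °C single turnover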
Method in brief: (§1)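 In this Cleave-'n-Seq assay, uncleaved targets were sequenced and normalised to depth and to weakly complementary targets. They came from a transcribed, DNA-blocked target RNA library […] mixed with 1 nM active affinity-purified piRISC carrying one synthetic guide, with or without 500 nM GTSF1 partner protein, in HEPES–potassium acetate buffer at 33 °C for 0–8 or 0–960 min. After three trials were pooled and k3 was capped at 0.0001 min^-1, the pre-steady-state cleavage rate was obtained from a burst-and-steady-state fit.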

[2] = test system: EfPiwi piRISC loaded with L1MC piRNA (26 nt); assay: pre-steady-state target cleavage rate (min^-1); auxiliary factor: 500 nM Ephydatia muelleri Gtsf1; guide: L1MC piRNA 5'p-UAACUAAAUACUAUGCAAGCUGUAGG; MIWI and MILI are mouse PIWI proteins and EfPiwi is from a freshwater sponge; tags in brackets are library labels; higher = faster piRNA-guided slicing of the target
Method in brief: as §1

Sequence: UCCUCCUACAGCUUGCAUAGUAUUUAGCUUA
- pre-steady-state target cleavage rate [1]: 0.253 ± 0.075
- pre-steady-state target cleavage rate [2]: 0.00683 ± 0.0027

Sequence: UCCUGGAACAGCUUGCAUAGUAUAAAGAAA
- pre-steady-state target cleavage rate [1]: 0.0192 ± 0.0088
- pre-steady-state target cleavage rate [2]: 0.00217 ± 0.0021

Sequence: UCCUGGAUGAGCUUGCAUAGUAUUUAGAUUA
- pre-steady-state target cleavage rate [1]: 0.165 ± 0.048
- pre-steady-state target cleavage rate [2]: 0.00336 ± 0.002

Sequence: UCCUGCUACAGCUUGCAUAGUAUAAUGUUA
- pre-steady-state target cleavage rate [1]: 0.166 ± 0.022
- pre-steady-state target cleavage rate [2]: 0.00304 ± 0.002

Sequence: UCCUGGAUGUCCUUGCAUAGUAUUUAGAUUA
- pre-steady-state target cleavage rate [1]: 0.101 ± 0.022
- pre-steady-state target cleavage rate [2]: 0.00316 ± 0.003

Sequence: UCCUCGUACAGCUUCCAUAGUAUUUAGUUA
- pre-steady-state target cleavage rate [1]: 0.0687 ± 0.018
- pre-steady-state target cleavage rate [2]: 0.00339 ± 0.0014

Sequence: UCCUGGAUCAGCUUCCAUAGUAUUUAGUAA
- pre-steady-state target cleavage rate [1]: 0.0353 ± 0.0094
- pre-steady-state target cleavage rate [2]: 0.00347 ± 0.0017

Sequence: UCCUCCUAGAGCUUGCAUAGUAUUUAGAAA
- pre-steady-state target cleavage rate [1]: 0.069 ± 0.016
- pre-steady-state target cleavage rate [2]: 0.00517 ± 0.0019

Sequence: UCCUGGAACAGCUUGCAUAGUAAAAAGUUA
- pre-steady-state target cleavage rate [1]: 0.0663 ± 0.018
- pre-steady-state target cleavage rate [2]: 0.00324 ± 0.0027

Sequence: UCCUGGAUCAGCAUGCAUAGUAUUUAGAUA
- pre-steady-state target cleavage rate [1]: 0.149 ± 0.017
- pre-steady-state target cleavage rate [2]: 0.0044 ± 0.0024

Sequence: UCCUGGAUGAGCUUGCAUAGUAUUUAGUCUA
- pre-steady-state target cleavage rate [1]: 0.0419 ± 0.013
- pre-steady-state target cleavage rate [2]: 0.00413 ± 0.0026

Sequence: UCCUCCUACAGCUUGCAUAGAAUUUACAAA
- pre-steady-state target cleavage rate [1]: 0.0431 ± 0.015
- pre-steady-state target cleavage rate [2]: 0.00295 ± 0.0029

Sequence: UCCUGGAUCAGCUUGCAUAGUAUUUUCAAA
- pre-steady-state target cleavage rate [1]: 0.0677 ± 0.013
- pre-steady-state target cleavage rate [2]: 0.00307 ± 0.0027

Sequence: UCCUGGAUCAGCUUGCACUAGUAUUUAGUUA
- pre-steady-state target cleavage rate [1]: 0.00868 ± 0.0048
- pre-steady-state target cleavage rate [2]: 0.00365 ± 0.0027

Sequence: UCCUGGAUCAGCUUGCAUAGUAUUAAGAUA
- pre-steady-state target cleavage rate [1]: 0.0716 ± 0.025
- pre-steady-state target cleavage rate [2]: 0.006 ± 0.0032

Sequence: UCCUGCUACAGCUUGCAUAGUAUUAUGUUA
- pre-steady-state target cleavage rate [1]: 0.231 ± 0.047
- pre-steady-state target cleavage rate [2]: 0.00406 ± 0.002

Sequence: UCCUGGAACACCUAGCAUAGUAUUUAGUUA
- pre-steady-state target cleavage rate [1]: 0.229 ± 0.032
- pre-steady-state target cleavage rate [2]: 0.00601 ± 0.0036

Sequence: UCCUGCAUCAGCUUGCAUAGUAUUUAGAAA
- pre-steady-state target cleavage rate [1]: 0.127 ± 0.022
- pre-steady-state target cleavage rate [2]: 0.00393 ± 0.0017

Sequence: UCCUGGAACAGGAUGCAUAGUAUUUACAAA
- pre-steady-state target cleavage rate [1]: 0.0486 ± 0.017
- pre-steady-state target cleavage rate [2]: 0.00226 ± 0.0018

Sequence: UCCUGGAUCAGCAUCCAUAGUAUUUAGUUA
- pre-steady-state target cleavage rate [1]: 0.103 ± 0.022
- pre-steady-state target cleavage rate [2]: 0.00269 ± 0.0023
